Data from PMC5540273 (PLoS ONE, 2017).

Key:
Conditions in all cases: concentration: 1 μM, replicates: in singlicate; n = 1
[1] = tested on: SRPK2
[2] = tested on: SRPK3
[3] = tested on: STK16
[4] = tested on: STK33
[5] = tested on: STK35
[6] = tested on: STK36
[7] = tested on: STK39
[8] = tested on: SYK
[9] = tested on: SgK110
[10] = tested on: T1, TAK1
T1 construct: gene MAP3K7

[11] = tested on: TAOK1
[12] = tested on: TAOK2
[13] = tested on: TAOK3
[14] = tested on: TBK1
[15] = tested on: TEC
[16] = tested on: TESK1
[17] = tested on: TGFBR1
[18] = tested on: TGFBR2
[19] = tested on: TIE1
[20] = tested on: T2, TIE2
T2 construct: gene TEK
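Note: KINOMEscan kinase panel screen.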

Structure (SMILES)	%Inh [1] [%]	%Inh [2] [%]	%Inh [3] [%]	%Inh [4] [%]	%Inh [5] [%]	%Inh [6] [%]	%Inh [7] [%]	%Inh [8] [%]	%Inh [9] [%]	%Inh [10] [%]	%Inh [11] [%]	%Inh [12] [%]	%Inh [13] [%]	%Inh [14] [%]	%Inh [15] [%]	%Inh [16] [%]	%Inh [17] [%]	%Inh [18] [%]	%Inh [19] [%]	%Inh [20] [%]
Cc1ccccc1Cn1ccn2c(=O)cc(N3CCOCC3)nc12 [GSK2269905]	0	0	0	0	0	0	12	23	0	0	0	0	0	0	16	15	0	0	0	0
Cn1cncc1-c1cc2c(Nc3ccc(OCc4ccccc4)cc3)ncnc2cn1 [GW281179]	0	0	4	0	0	0	12	27	0	0	0	0	0	0	0	35	0	0	0	0
NS(=O)(=O)c1cccc(N/C=C2\C(=O)Nc3ccc(S(=O)(=O)Cc4c(Cl)cccc4Cl)cc32)c1 [GSK398099]	0	0	19	0	0	0	0	0	0	0	0	2	10	37	6	9	0	0	0	0
O=C(Nc1n[nH]c2nc(-c3ccco3)c(Br)cc12)C1CCN(Cc2ccccc2)C1.O=C(O)[C@H](O)[C@@H](O)C(=O)O (centres unmarked) [SB-742034]	0	0	57	23	0	29	1	0	37	22	0	0	10	18	8	23	0	21	0	17
O=C1NC(=O)C(c2ccc(Cl)cc2)=C1Nc1ccc(O)cc1 [SB-340867]	18	0	0	0	0	11	0	4	50	0	0	0	0	0	0	12	1	0	0	0
Cn1cnc2c(N)ncnc21 [SKF-97623]	10	18	0	0	19	0	2	0	0	0	0	0	0	0	0	0	9	2	0	0
CSc1ccc(-c2nc3n(c2-c2ccncc2)CCC3)cc1 [SKF-105561]	25	0	4	11	3	16	0	18	0	0	0	14	9	0	11	8	15	13	0	0
COc1ccc(CSc2nnc(-c3ccc4ncsc4c3)o2)cc1C(F)(F)F	0	0	15	0	0	0	0	0	25	0	31	9	0	13	0	3	5	19	0	19
COC(=O)C(Cc1ccccc1)NC(=O)NC1CCN(c2ccnc(Nc3ccc(F)cc3)n2)C1 (centres unmarked) [GSK1379714]	38	0	19	8	0	31	10	34	0	0	0	0	0	21	0	16	20	0	16	0
CS(=O)(=O)CCNCc1nc(-c2ccc3ncnc(Nc4ccc(OCc5ccccc5)c(Cl)c4)c3c2)cs1.Cl [GW582764]	36	0	0	0	0	0	4	20	0	0	0	0	0	0	0	19	58	0	0	0
